Common to all, as to test: DAPPL (digital affinity profiling via proximity ligation, sequencing); 10 mM Tris-HCl pH 7.5, 50 mM NaCl, 1 mM DTT, 4% glycerol, room temperature, 30 min; GST-TFs on glutathione beads, 16-mer random dsDNA library, 0.1% formaldehyde crosslink after washing; high values mean tight binding
Settings in all cases: protein: recombinant; tags: N-terminal GST; dsDNA, one strand shown

Assay [1] concerns the target T1, FLI1 (Homo sapiens, UniProt Q01543 1-452).
T1 sequence: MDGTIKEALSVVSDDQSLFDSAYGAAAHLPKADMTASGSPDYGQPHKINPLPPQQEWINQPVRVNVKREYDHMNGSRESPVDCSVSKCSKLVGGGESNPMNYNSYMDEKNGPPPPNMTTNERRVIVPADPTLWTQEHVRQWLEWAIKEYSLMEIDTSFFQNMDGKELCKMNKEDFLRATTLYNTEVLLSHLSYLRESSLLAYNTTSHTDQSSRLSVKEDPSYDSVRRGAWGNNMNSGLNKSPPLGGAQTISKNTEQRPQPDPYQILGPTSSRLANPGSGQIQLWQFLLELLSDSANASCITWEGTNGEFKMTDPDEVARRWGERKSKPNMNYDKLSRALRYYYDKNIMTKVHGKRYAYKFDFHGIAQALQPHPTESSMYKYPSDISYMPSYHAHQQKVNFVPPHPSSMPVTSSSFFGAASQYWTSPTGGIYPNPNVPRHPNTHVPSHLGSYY
In outline:
(§1)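 Human transcription factors were made in yeast as GST fusions, captured on glutathione beads and barcoded with DNA. With a tag-only sample included, the pool was incubated with 200 nmole of a random double-stranded 16-mer DNA library in Tris/NaCl/DTT/glycerol buffer at room temperature for 30 min, then crosslinked with 0.1% formaldehyde after washing, ligated by proximity, amplified and sequenced. For binding signal, each hexamer's read frequency for a factor is divided by its frequency for the tag-only sample.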

The target of assay [2] is T2, ELK1 (Homo sapiens, UniProt P19419 1-428).
T2 sequence: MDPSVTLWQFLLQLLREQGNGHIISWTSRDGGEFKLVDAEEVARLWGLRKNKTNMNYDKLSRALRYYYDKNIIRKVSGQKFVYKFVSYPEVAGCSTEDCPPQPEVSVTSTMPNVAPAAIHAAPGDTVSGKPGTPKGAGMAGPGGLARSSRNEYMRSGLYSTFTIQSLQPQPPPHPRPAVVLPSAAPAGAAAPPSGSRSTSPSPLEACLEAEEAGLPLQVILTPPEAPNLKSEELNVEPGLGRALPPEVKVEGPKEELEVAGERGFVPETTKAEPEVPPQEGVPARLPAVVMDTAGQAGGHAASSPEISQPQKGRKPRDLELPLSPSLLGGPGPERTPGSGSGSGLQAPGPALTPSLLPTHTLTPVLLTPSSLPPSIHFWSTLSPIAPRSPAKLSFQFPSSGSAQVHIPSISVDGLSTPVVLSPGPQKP
The procedure, abridged:
as §1

The target in assay [3] is T3, GABPA (Homo sapiens, UniProt Q06546 1-454).
T3 sequence: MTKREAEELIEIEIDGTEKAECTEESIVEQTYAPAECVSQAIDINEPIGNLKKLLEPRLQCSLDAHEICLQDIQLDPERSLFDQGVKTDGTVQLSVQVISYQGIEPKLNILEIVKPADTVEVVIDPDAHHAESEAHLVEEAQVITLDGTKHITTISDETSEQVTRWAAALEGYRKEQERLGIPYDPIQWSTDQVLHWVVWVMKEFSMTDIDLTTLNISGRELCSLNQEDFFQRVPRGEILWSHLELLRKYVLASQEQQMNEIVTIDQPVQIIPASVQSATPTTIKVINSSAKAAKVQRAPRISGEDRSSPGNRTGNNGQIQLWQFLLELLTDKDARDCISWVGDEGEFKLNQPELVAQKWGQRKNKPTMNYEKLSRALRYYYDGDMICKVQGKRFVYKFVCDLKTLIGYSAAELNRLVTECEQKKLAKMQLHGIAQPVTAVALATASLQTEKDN
In outline:
as §1

For assay [4], the target named is T4, ERG (Homo sapiens, UniProt P11308 1-479).
T4 sequence: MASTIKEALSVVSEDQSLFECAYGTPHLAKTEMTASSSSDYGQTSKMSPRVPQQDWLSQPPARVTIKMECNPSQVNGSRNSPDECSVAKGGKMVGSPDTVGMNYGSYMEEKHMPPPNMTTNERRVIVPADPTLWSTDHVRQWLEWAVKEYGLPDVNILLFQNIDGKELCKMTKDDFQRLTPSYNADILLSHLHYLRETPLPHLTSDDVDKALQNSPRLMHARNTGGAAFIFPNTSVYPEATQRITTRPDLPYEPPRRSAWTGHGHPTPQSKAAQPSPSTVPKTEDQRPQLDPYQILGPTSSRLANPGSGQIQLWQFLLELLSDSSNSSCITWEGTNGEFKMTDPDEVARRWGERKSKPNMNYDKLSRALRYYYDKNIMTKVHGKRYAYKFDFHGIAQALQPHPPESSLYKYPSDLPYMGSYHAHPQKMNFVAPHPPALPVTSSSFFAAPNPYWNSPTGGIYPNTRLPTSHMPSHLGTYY
In outline: as §1

The target in assay [5] is ELF1 (Homo sapiens, UniProt P32519 1-619). In outline: as §1
ELF1, sequence (P32519 whole entry): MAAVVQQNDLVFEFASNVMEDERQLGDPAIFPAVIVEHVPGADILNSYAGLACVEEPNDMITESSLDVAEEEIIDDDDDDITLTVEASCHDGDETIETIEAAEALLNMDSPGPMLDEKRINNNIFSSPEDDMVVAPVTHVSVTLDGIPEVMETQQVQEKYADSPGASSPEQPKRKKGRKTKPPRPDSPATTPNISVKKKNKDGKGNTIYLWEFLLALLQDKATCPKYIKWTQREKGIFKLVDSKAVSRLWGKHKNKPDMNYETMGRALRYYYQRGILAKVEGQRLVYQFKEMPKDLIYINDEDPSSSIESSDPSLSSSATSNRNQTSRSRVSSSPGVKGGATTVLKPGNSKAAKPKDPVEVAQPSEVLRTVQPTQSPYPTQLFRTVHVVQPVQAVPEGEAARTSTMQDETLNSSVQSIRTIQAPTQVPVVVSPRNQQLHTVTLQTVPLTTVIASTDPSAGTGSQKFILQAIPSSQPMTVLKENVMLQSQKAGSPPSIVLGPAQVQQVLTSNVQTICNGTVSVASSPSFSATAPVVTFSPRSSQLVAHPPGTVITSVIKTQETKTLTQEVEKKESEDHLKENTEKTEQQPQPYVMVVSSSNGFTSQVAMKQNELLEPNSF
For assay [6], the target named is SPI1 (Homo sapiens, UniProt P17947 1-270). In outline: as §1
Assay [7] has as its target T5, ELK3 (Homo sapiens, UniProt P41970 1-407).
T5 sequence: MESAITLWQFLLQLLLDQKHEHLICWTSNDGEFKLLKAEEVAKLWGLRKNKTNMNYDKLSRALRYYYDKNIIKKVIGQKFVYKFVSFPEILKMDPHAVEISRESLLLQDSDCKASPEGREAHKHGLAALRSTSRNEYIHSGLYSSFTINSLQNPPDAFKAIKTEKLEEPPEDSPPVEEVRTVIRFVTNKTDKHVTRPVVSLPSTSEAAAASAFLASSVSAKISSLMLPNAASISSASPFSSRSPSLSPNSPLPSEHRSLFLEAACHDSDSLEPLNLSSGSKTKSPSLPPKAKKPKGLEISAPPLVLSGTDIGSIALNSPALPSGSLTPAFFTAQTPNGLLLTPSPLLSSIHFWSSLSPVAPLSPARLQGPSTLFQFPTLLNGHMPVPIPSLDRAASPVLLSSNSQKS
In outline: as §1

For assay [8], the target named is T6, FEV (Homo sapiens, UniProt Q99581 1-238).
T6 sequence: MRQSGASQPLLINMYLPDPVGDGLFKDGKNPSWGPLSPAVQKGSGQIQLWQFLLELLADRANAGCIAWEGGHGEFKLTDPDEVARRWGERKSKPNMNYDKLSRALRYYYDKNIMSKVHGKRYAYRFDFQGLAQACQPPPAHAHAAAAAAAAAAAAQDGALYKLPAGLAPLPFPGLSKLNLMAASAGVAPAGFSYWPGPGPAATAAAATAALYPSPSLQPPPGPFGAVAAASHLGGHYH
In outline: as §1

Assay [9] concerns the target ETV5 (Homo sapiens, UniProt P41161 1-510). In outline:
as §1

Assay [10] has as its target T7, SPIC (Homo sapiens, UniProt Q8N5J4 1-248).
T7 sequence: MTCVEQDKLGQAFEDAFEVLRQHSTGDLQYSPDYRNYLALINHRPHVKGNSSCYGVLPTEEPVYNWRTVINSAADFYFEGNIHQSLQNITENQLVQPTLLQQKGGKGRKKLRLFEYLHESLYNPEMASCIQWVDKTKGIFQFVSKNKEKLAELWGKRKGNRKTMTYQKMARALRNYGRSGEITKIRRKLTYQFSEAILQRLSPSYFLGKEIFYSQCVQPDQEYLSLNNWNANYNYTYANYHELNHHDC
In outline:
as §1

Assay [11] deals with ELF4 (Homo sapiens, UniProt Q99607 1-663). In outline:
as §1

Assay [12] has as its target T8, ELK4 (Homo sapiens, UniProt P28324-2 1-405).
T8 sequence: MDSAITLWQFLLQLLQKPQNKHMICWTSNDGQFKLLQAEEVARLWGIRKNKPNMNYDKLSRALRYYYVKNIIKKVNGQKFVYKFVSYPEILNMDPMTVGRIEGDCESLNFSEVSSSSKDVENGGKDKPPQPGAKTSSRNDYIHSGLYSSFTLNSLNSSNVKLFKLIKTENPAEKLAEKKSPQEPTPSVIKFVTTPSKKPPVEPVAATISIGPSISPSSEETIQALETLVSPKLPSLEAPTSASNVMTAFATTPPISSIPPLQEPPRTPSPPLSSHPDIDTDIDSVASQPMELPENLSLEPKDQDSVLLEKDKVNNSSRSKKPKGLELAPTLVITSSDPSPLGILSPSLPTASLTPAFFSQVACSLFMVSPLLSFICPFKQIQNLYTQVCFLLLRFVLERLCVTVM
The procedure, abridged: as §1

In assay [13] the target is T9, ETV2 (Homo sapiens, UniProt O00321 1-342).
T9 sequence: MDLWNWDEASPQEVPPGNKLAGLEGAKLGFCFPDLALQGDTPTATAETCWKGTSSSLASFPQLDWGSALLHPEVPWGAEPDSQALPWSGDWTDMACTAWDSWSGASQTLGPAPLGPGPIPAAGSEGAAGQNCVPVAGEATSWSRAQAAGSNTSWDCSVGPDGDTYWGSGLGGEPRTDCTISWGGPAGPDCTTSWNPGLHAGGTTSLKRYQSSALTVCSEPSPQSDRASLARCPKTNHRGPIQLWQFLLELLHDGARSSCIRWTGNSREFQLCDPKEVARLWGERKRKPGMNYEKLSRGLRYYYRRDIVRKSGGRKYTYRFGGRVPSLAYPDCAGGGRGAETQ
In outline: as §1

Assay [14] concerns the target T10, EHF (Homo sapiens, UniProt Q9NZC4 1-300).
T10 sequence: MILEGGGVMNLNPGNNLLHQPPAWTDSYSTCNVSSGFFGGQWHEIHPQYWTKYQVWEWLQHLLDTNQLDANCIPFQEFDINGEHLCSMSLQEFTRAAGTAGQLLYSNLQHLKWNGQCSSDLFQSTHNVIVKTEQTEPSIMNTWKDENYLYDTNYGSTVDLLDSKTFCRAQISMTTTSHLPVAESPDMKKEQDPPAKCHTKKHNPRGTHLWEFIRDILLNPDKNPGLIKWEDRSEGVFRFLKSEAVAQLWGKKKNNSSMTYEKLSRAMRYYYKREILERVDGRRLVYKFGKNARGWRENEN
In outline: as §1

For assay [15], the target named is SPIB (Homo sapiens, UniProt Q01892 1-262). The procedure, abridged:
as §1

For assay [16], the target named is T11, ELF3 (Homo sapiens, UniProt P78545 1-371).
T11 sequence: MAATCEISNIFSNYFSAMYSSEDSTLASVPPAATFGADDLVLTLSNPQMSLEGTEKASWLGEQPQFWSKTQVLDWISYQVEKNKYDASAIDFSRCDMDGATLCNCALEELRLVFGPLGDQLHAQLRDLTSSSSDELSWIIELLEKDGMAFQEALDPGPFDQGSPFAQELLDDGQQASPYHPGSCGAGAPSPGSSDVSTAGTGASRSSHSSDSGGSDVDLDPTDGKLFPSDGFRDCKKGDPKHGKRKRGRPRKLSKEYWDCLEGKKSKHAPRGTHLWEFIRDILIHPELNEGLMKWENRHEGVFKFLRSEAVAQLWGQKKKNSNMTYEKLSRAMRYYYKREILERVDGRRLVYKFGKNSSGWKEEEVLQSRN
In outline: as §1

The target in assay [17] is ETV1 (Homo sapiens, UniProt P50549 1-477). In outline:
as §1

ETV5, sequence (P41161 whole entry): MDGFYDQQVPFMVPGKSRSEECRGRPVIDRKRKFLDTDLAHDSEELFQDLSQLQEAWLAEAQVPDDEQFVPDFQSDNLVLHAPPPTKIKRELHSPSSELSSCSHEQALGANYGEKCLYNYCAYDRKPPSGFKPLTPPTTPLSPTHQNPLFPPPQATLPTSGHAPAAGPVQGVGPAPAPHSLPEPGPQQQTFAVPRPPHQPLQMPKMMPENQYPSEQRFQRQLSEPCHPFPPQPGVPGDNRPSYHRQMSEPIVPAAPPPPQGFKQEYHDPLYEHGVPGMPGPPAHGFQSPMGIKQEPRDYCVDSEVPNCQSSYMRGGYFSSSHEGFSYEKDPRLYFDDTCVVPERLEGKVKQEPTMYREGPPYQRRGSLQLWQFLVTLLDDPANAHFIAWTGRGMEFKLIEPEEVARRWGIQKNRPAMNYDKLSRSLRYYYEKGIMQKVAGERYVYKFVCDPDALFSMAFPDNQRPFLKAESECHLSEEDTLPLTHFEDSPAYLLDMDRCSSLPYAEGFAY
ELF4, sequence (Q99607 whole entry): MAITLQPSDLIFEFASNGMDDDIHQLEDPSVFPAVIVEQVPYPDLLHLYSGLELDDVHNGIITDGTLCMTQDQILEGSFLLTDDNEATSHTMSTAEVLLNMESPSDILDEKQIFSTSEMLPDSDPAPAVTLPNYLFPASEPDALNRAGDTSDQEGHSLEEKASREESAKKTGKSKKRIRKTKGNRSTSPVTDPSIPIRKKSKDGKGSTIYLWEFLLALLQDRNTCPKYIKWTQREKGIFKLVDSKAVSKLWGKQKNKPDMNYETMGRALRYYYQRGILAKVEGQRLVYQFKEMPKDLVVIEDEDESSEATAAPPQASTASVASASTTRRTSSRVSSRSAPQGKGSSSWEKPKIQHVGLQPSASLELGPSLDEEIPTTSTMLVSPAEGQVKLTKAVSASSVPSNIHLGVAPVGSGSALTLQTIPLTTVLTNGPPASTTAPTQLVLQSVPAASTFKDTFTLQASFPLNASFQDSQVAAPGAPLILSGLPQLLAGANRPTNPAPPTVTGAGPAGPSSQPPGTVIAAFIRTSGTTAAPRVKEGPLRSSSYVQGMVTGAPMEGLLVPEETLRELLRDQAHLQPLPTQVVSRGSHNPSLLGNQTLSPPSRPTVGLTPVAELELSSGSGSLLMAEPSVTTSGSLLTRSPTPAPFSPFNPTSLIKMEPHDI
SPIB, sequence (Q01892 whole entry): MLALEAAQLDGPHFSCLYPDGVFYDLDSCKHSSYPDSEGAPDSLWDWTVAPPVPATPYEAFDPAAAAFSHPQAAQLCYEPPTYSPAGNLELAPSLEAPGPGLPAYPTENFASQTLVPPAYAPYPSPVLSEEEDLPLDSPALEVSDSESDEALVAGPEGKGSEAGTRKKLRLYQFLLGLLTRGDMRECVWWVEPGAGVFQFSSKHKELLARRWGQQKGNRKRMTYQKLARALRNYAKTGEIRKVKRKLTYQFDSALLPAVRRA
ETV1, sequence (P50549 whole entry): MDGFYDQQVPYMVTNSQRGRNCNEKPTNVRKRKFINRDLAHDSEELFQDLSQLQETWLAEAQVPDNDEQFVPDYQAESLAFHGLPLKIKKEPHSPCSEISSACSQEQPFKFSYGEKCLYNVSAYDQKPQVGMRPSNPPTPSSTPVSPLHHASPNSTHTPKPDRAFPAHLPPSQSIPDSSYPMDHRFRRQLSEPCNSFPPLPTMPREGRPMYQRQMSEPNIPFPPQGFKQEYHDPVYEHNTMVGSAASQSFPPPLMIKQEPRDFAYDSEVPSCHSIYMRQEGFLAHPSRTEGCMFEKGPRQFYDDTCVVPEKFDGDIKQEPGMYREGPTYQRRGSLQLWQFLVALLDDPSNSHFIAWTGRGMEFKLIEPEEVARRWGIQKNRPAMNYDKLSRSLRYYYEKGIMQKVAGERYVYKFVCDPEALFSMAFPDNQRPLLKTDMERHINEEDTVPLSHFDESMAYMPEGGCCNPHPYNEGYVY

For the sequence GCTGGC, the binding signal in assay [1] is 1.01 fold enrichment (6-mer frequency, TF over GST control); in assay [2] it was 1.21 fold enrichment (6-mer frequency, TF over GST control); in assay [3] it was 1.02 fold enrichment (6-mer frequency, TF over GST control); in assay [4] it was 1.01 fold enrichment (6-mer frequency, TF over GST control); in assay [5], 1.11 fold enrichment (6-mer frequency, TF over GST control); in [6] it was 1 fold enrichment (6-mer frequency, TF over GST control). Also, the binding signal in [7] was 1.03 fold enrichment (6-mer frequency, TF over GST control); in assay [8], 1.06 fold enrichment (6-mer frequency, TF over GST control); in assay [9], 1.02 fold enrichment (6-mer frequency, TF over GST control); in [10], 1.12 fold enrichment (6-mer frequency, TF over GST control); in assay [11], 1.15 fold enrichment (6-mer frequency, TF over GST control); in [12] it was 1.1 fold enrichment (6-mer frequency, TF over GST control). Further, in assay [13], the binding signal was 1.07 fold enrichment (6-mer frequency, TF over GST control).
As to GCCAAT, the binding signal in assay [1] was 1.1 fold enrichment (6-mer frequency, TF over GST control); in [2], 1.02 fold enrichment (6-mer frequency, TF over GST control); in assay [3], 1.05 fold enrichment (6-mer frequency, TF over GST control); in [4], 1 fold enrichment (6-mer frequency, TF over GST control); in assay [5] it was 1.04 fold enrichment (6-mer frequency, TF over GST control); in assay [14], 1.03 fold enrichment (6-mer frequency, TF over GST control). The binding signal is 1.01 fold enrichment (6-mer frequency, TF over GST control) in [6]; 1.07 fold enrichment (6-mer frequency, TF over GST control) in [15]; 1.11 fold enrichment (6-mer frequency, TF over GST control) in assay [7]; 1.03 fold enrichment (6-mer frequency, TF over GST control) in assay [8]; 1.09 fold enrichment (6-mer frequency, TF over GST control) in [9]; 1.05 fold enrichment (6-mer frequency, TF over GST control) in assay [10]. Also, the binding signal in assay [11] was 1.12 fold enrichment (6-mer frequency, TF over GST control); in [12], 1.01 fold enrichment (6-mer frequency, TF over GST control); in assay [16], 1.2 fold enrichment (6-mer frequency, TF over GST control); in assay [17], 1.13 fold enrichment (6-mer frequency, TF over GST control).

The values are drawn from article PMC7862700, “An all-to-all approach to the identification of sequence-specific readers for epigenetic DNA modifications on cytosine”.
